GLP1R cytotox = cytotoxicity in counter-screen for GLP-1R inverse agonists; HEK293 cAMP-luciferase reporter cells, luminescence, 24 h; hit rate 0.13% among 410,000; Potency, µM (doses to about 38.3 µM), without a hit: at the top dose activity change, negative = inhibition, usual class: inhibitors;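 also: loss of luciferase light is scored as toxicity; % is scaled to controls: 0 for no effect and ±100 for the full control effect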
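Quantitative HTS format, 1536 wells, 200 cells/uL seeded. Compounds: 23 nL, 24 h, 37 °C. Detection: luciferase reagent, luminescence at 12 min RT; decreased signal taken as cytotoxic.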
GLP1R ag = activates the human GLP-1 receptor; P43220; HEK293 GLP-1R CRE-luciferase, luminescence, 4-6 h; cells express a hypersensitive GLP-1R form; Potency, µM (doses to about 45.6 µM), for the others: top-dose activation, hits mostly activators; hit rate 0.007% among 380,000; AID 624172; also: % of control where 0% means no effect
Target sequence (P43220 whole entry, looked up): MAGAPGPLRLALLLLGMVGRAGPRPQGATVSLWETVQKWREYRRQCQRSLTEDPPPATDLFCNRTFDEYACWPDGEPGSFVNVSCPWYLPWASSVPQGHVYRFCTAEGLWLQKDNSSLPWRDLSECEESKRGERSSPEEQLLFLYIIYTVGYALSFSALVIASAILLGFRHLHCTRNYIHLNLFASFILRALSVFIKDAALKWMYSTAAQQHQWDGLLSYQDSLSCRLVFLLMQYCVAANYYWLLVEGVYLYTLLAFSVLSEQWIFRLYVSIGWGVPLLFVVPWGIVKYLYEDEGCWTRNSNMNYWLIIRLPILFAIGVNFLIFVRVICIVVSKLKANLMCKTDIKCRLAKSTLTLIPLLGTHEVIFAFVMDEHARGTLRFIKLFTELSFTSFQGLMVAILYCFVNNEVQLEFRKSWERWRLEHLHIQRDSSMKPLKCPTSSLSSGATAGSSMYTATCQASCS
Integrin act MD = activators of alpha7 integrin expression for muscular dystrophy; Potency, µM (doses to about 38.3 µM), for the others: top-dose activation, actives largely listed as activators; alpha7betagal myoblasts, beta-gal FDG fluorescence, 48 h; hit rate 0.064% among 350,000;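 also: 100% = response of the positive control SU9516; nearly all actives have a fitted effect of over 60% in size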
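Alpha7betagal+/- myoblasts (passage 13) were plated 16-24 hr, then exposed to compounds (1:260 dilution of DMSO stock) for 48 hours at 37C. After MPER lysis, β-galactosidase reporter activity was read as FDG fluorescence (ex 480/em 540) after 30 minutes.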
BRCA1 expr act = increases BRCA1 expression. hit rate 1.1% among 380,000. MCF7-BRCA1-FFLuc reporter, luminescence, 48 h; response scale: scaled: vehicle 0%, 10 µM genistein 100%. Potency, µM (top dose mostly 46.1 µM), without a hit: top-dose activation, hits mostly activators; also: nearly all actives have a fitted effect of over 80% in size
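MCF7-BRCA1-FFLuc, 2000 cells/well; 2 h attach, 37 °C/5% CO2; compound 48 h; luciferase substrate 15 min; luminescence end-point. Norm. to genistein 10 microM max activation and DMSO; concentration-response curves fitted.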
GLP1R inv ag = acts as inverse agonist at human GLP-1 receptor; HEK293 GLP-1R CRE-luciferase, luminescence, 24 h; GLP-1R form is constitutively active; hit rate 1.6% among 410,000; AID 624417; P43220; Potency, µM (titrated, usually from 38.3 µM), without a hit: at the highest dose activity change, negative = inhibition, most hits filed as inhibitors; also: % is scaled to controls: 0 for no effect and ±100 for the full control effect; nearly all actives have a fitted effect of over 55% in size
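Constitutively active GLP-1R drives a cAMP-responsive luciferase in stably transfected HEK293 cells; test compounds are added after overnight (12 h) attachment and left 24 hr, and signal loss in luminescence marks inhibition.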
* hit, by the source's call; ? = inconclusive; . = no result given. Only some compounds are listed: those with a hit (about 2.7% of all), similar ones and a draw of the others. Calls follow the shape of the dose curve; as a rule, active = well fitted curve in the direction sought with a large enough effect; inconclusive = small, poorly fitted or top-dose-only effect, or another doubt; inactive = no such curve, though single readings can be large; an effect the other way counts as inactive or inconclusive. Potency is read from the fitted curve at half-maximal effect.

SMILES	GLP1R cytotox	GLP1R ag	Integrin act MD	BRCA1 expr act	GLP1R inv ag
Cc1ccccc1CNC(=O)C(C)n1nc(C)n2c(cc3occc32)c1=O (stereo not given)	3.2%	.	.	.	7.4%
CCSc1ncc(/C=N/Nc2ccccc2)n1C	?	14.0%	-7.4%	38.5%	3.55µM*
O=c1oc2ccccc2n1CSc1nc2ccccc2s1	-3.3%	0.1%	-21.0%	12.6µM*	-27.5%
O=C(NCc1ccccc1)C(c1ccccc1)N(Cc1ccc2c(c1)OCO2)C(=O)Cc1cccs1 (stereo not given)	-25.8%	-6.5%	-17.0%	-65.6%	7.94µM*
Cc1cccc(NC(=O)Cc2c(F)cccc2Cl)n1	-7.3%	13.3%	-37.2%	?	-18.7%
CCOc1cccc2sc(N(CCCN(C)C)C(=O)c3ccc(S(=O)(=O)N(C)CC4CCCO4)cc3)nc12 (stereo not given)	-6.6%	6.1%	-38.2%	-21.0%	?
CCCCC(c1nnnn1Cc1ccco1)N1CCN(c2nc3ccccc3s2)CC1 (stereo not given)	-5.3%	2.6%	13.8%	-68.3%	7.08µM*
CSc1ncc(C(=O)Nc2ccccc2C(=O)c2ccccc2)c(C)n1	31.3%	.	.	.	12.1%
CCSc1nnc(Nc2ccc(C)cc2)s1	-1.3%	23.2%	-3.2%	10µM*	-26.5%
COC(=O)/C=C/c1ccccc1S(=O)(=O)N(Cc1ccccc1)Cc1ccco1	-29.5%	5.4%	-29.1%	-41.7%	2.24µM*
O=C(c1cccc2ccccc12)N1CCN(Cc2ccccc2F)CC1	-4.9%	-5.8%	4.4%	-13.8%	?
Cc1ccc(Nc2nc(N)c3ccccc3n2)cc1C	2.6%	-1.0%	?	?	7.08µM*
Nc1ccc(/C=C/c2cc(Cl)nc3ccccc23)cc1	.	.	.	-59.2%	.
Nc1c(C(=O)N2CCCC2)sc2nc(-c3ccccc3)ccc12	434.5%	?	18.9%	5.62µM*	62.2%
O=C(NCCSc1ccccc1)c1ccc(Br)cc1	1.7%	-2.2%	-3.2%	?	?
COc1cccc(-c2oc3ccc(C)cc3c(=O)c2O)c1	68.0%	.	.	.	7.8%
O=C(Nc1cccc(S(=O)(=O)NC2=NCCC2)c1)c1ccccc1	8.1%	-1.5%	-4.7%	-12.9%	5.5%
CCCCN1C(=O)/C(=C/C=C2/CC(C)(C)CN2C)SC1=S	-8.1%	-4.7%	-3.9%	10µM*	?
CCCC[C@@H]1CCCO[C@@](C(=O)NCc2ccccn2)(C(F)(F)F)C1	19.0%	-4.4%	-15.8%	-1.3%	5.01µM*
Cc1ccc(Cn2cc(S(=O)(=O)c3cccc(Cl)c3)c(=O)c3cc(F)c(N4CCCCC4)cc32)cc1	-24.1%	.	.	.	4.8%
CN(C)CCCN(C(=O)c1ccco1)c1nc2ccc(Cl)cc2s1	?	6.7%	-75.9%	-25.9%	?
N#CC(c1ccc(F)cc1)c1ccc(C(=O)c2ccc(F)cc2)cc1 (stereo not given)	20.1%	10.9%	-8.6%	-31.8%	?
Nc1ccc(NC(=O)NC2CCCCC2)cc1	-2.5%	1.7%	24.9%	52.2%	18.9%
CCCOc1cccc(C(=O)Nc2ccc(-c3cc4ccccc4oc3=O)c(C)c2)c1	13.2%	.	.	.	3.98µM*
Nc1nc(Sc2ccc(C(F)(F)F)cc2[N+](=O)[O-])n[nH]1	19.2%	18.1%	15.5%	39.3%	7.7%
SMILES	GLP1R cytotox	GLP1R ag	Integrin act MD	BRCA1 expr act	GLP1R inv ag
CCCc1ccc(S(=O)(=O)N2CCN(C(C)C(=O)NCc3ccc(OC)cc3)CC2)cc1 (stereo not given)	-6.4%	-2.1%	2.8%	2.9%	10µM*
O=C(NC(=S)Nc1ccc(Oc2ccc(Cl)cc2)cc1)c1ccccc1	?	-5.9%	0.0%	-25.2%	12.6µM*
CCOC(=O)c1c(NC(NC(=O)C(C)C)C(Cl)(Cl)Cl)sc2c1CCC2 (stereo not given)	-2.6%	-4.3%	-27.0%	-34.4%	5.62µM*
Cc1ccccc1Nc1nc(NCc2ccco2)c2ccccc2n1	?	-0.5%	-62.7%	-42.7%	3.98µM*
Fc1ccc(C(c2nnnn2Cc2cccs2)N2CCN(c3ccccc3)CC2)cc1 (stereo not given)	4.1%	-7.4%	-0.2%	-22.9%	7.94µM*
Cc1cc(C)c(OCCOCCN2CCNCC2)c(C)c1	0.7%	0.9%	5.6%	-39.3%	10µM*
COc1cccc(NC(=O)CN(C)C(=O)CNC(=O)c2sc3ccccc3c2Cl)c1	4.1%	12.1%	-12.1%	?	-19.2%
COC(=O)CSc1nc2sc3c(c2c(=O)n1-c1ccccc1C)CC(C)(C)OC3	19.3%	9.9%	.	-3.6%	31.1%
CCN1CCN(c2cc(-c3ccccc3)nc3cc(-c4cccc(F)c4)nn23)CC1	?	-51.3%	-52.9%	-84.5%	2.51µM*
CN(C)c1ccc(/C=C(/C#N)C(=O)NCc2ccccc2)o1	8.4%	1.2%	-7.1%	10µM*	0.0%
COc1cc2c(cc1OC)n(CC(=O)c1ccc(C)cc1)c(=O)n1nc(CCn3nc(C)cc3C)nc21	-5.9%	.	.	.	-13.5%
CC(C)(C)c1ccc(S(=O)(=O)NCc2nc3cccnc3n2Cc2ccccc2Cl)cc1	0.6%	.	.	.	?
COc1ccccc1N(CC(=O)NCCSc1ccccc1)S(=O)(=O)c1ccc(C)cc1	-1.5%	.	.	.	?
CCCCN1CC(COCc2ccccc2)Oc2cccc(OCCN3C(=O)[C@@H]4[C@H](C3=O)C3C=C[C@H]4C3)c2S1(=O)=O (stereo not given in full)	-19.8%	-1.1%	-40.7%	-46.5%	10µM*
CN(C)S(=O)(=O)c1ccc(C(=O)NCCOc2ccccc2)cc1	-1.1%	-9.8%	-19.2%	100.2%	-7.2%
NNC(=O)c1ccc(COc2ccccc2)cc1	2.8%	0.2%	-22.6%	-21.6%	0.8%
CC(=O)c1sc(NC(=O)c2ccccc2)nc1-c1ccccc1	-11.1%	6.5%	-13.6%	2.82µM*	?
Cc1ccc(CNC(=O)c2cc(NS(=O)(=O)c3ccc(C)cc3)ccn2)cc1	-2.9%	-1.3%	.	5.1%	3.2%
O=C(Nc1cccc2ccccc12)c1ccc([N+](=O)[O-])s1	-21.5%	-8.3%	-61.8%	-80.6%	-9.6%
Cc1cc2oc(=O)cc(CN(C)Cc3cccc(F)c3)c2cc1C	9.3%	8.4%	5.3%	11.2µM*	-51.6%
COc1ccc(CNC(=O)C(c2ccc(C)o2)N(C(=O)c2csnn2)c2ccc(C(C)C)cc2)cc1 (stereo not given)	-7.0%	-2.7%	-13.6%	-47.4%	10µM*
CCc1ccccc1NC(=O)COc1ccc2c(c1)OCO2	43.6%	13.3%	-12.2%	0.0%	2.9%
COc1ccccc1-c1sc2ccccc2c1-c1ccc2c(c1)OCO2	2.3%	2.7%	-16.8%	-44.4%	10µM*
Cc1ccc(S(=O)(=O)NC(C)(C)CN2CCC(Cc3ccccc3)CC2)cc1	-29.5%	2.6%	-60.2%	-19.7%	2.51µM*
COc1cc2nc(N3CCOCC3)nc(NC3CCN(C)CC3)c2cc1OC	.	.	.	4.8%	.
Cc1ccccc1C(=O)N1c2ccccc2OCC1C(C)(C)C (stereo not given)	-6.8%	2.4%	16.2%	-14.7%	?
COc1ccc(C(=O)Nc2cccc(OC(=O)c3ccc(C)c(C)c3)c2)cc1	-29.9%	-20.1%	0.9%	13.3%	?
